Reference: PubChem BioAssay (NCATS)
Results filed as inconclusive are left out. Active and inactive are the calls of the source. Unless noted, calls come from the whole dose curve; as a rule, active = well fitted curve in the direction sought with a large enough effect; inconclusive = small, poorly fitted or top-dose-only effect, or another doubt; inactive = no such curve, though single readings can be large; an effect the other way counts as inactive or inconclusive.

Tests used:
[1] = NCATS anti-infectives library activity on the primary C. elegans qHTS viability assay (AID 1745855; calls by dose curve; note: potency is the fitted concentration of half-maximal effect)
How it was run: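 Viability is taken from GFP fluorescence of PE254-GFP-FLuc C. elegans imaged by laser cytometry over 7 days. Ten L1 worms per well grow at 21 °C on TOP10 E. coli capsules with titrated compound; levamisole marks toxicity.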

[2] = target: Glutathione peroxidase 1 (Homo sapiens) (UniProt P07203); assay: Primary qHTS Assay for Inhibitors of Recombinant Selenoprotein Glutathione Peroxidase 1 (GPX1) (AID 1845191); note: nearly all actives have a fitted effect of over 65% in size
How it was run: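 GR-coupled assay: compounds preincubated 30 min at room temperature with GPX1, then reaction started with CHP; final 10 nM GPX1, 1 mM GSH, 0.5 mM CHP, 0.5 mM NADPH, 100 nM GR, 0.01% BSA, pH 7.5 Tris buffer. NADPH fluorescence (340/450 nm) read at 0 and 15 min.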

[3] = target: Phospholipid hydroperoxide glutathione peroxidase GPX4 (Homo sapiens) (UniProt P36969); assay: Primary qHTS Assay for Inhibitors of Recombinant Selenoprotein Glutathione Peroxidase 4 (GPX4) (AID 1845192); note: % is set by controls: 0 for no effect and ±100 for the full control effect; nearly all actives have a fitted effect of over 65% in size
How it was run: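 GR-coupled assay: recombinant GPX4 preincubated 30 min with compound at room temperature; final 200 nM GPX4, 1 mM GSH, 0.5 mM cumene hydroperoxide, 0.5 mM NADPH, 100 nM GR, 0.01% BSA, pH 7.5 Tris. NADPH fluorescence (340/450 nm) read at 0 and 15 min.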

[4] = target: Lysosomal acid glucosylceramidase (Homo sapiens) (UniProt P04062); assay: Glucocerebrosidase-p2 (AID 348; in the data active = potency below about 10 µM; note: potency is the fitted concentration of half-maximal effect); conditions: purified GBA, blue fluorogenic substrate, 40 min
How it was run: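 Compounds titrated from 0.6 nM upwards against 0.2 nM enzyme in pH 5.9 citric acid/KH2PO4, taurocholate, tween-20; blue fluorogenic substrate 80 uM, 40 min room temperature, stopped and read Ex 365/Em 440 for AC50.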

[5] = AP1 Signaling Pathway (AID 357; active = well fitted curve in either direction with a large enough effect, not every such curve was filed as active; note: % is set by controls: 0 for no effect and ±100 for the full control effect); conditions: ME-180 AP-1-bla reporter, EGF-induced, beta-lactamase ratio, 5 h; at 7.69 µM (top of the series) unless noted
How it was run: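 AP-1-bla ME-180 cells with beta-lactamase reporter under AP-1 response element, stimulated with EC50 EGF; compounds titrated, 5 hours at 37 degrees Celsius. CCF4 read at 460/530 nm ratio; positive and negative modulators judged by AC50.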

[6] = target: Cytochrome P450 1A2 (Homo sapiens) (UniProt P05177); assay: p450-cyp1a2 (AID 410; calls by dose curve; note: potency is the fitted concentration of half-maximal effect)
How it was run: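 Human CYP1A2 (20nM) demethylated Luciferin-ME at its Km (100uM) in 100mM KPO4. After 10 min compound preincubation, NADPH regeneration ran the reaction 60 min at room temperature. Luciferin was read by luminescence, normalized to 57 uM furafylline.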

[7] = NFAT Signaling Pathway (AID 444; active = well fitted curve in either direction with a large enough effect, not every such curve was filed as active;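 note: carbachol stimulus at about its EC50 of 1 µM final; % is set by controls: 0 for no effect and ±100 for the full control effect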); conditions: Jurkat NFAT-bla M1, carbachol, beta-lactamase ratio, 5 h; at 7.69 µM (top of the series) unless noted
How it was run: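 Jurkat cells with NFAT-driven β-lactamase reporter and co-expressed M1 receptor, stimulated with carbachol (final 1 uM, ~EC50), compound titration, 5 h at 37 °C. CCF4 loaded 1 h at RT; 460/530 nm ratio gave %activity and AC50.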

[8] = target: Glucocorticoid receptor (Homo sapiens) (UniProt P04150); assay: GR-GFP Redistribution (AID 450;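 active = compounds whose dose series gives a full or clear partial fitted curve of increased nuclear translocation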; note: potency is the fitted concentration of half-maximal effect); conditions: U2OS GR-GFP nuclear translocation, laser cytometry, 2 h
[9] = target: Mitogen-activated protein kinase 10 (Mus musculus) (UniProt Q61831); assay: JNK3 AlphaScreen Assay (AID 530; active = well fitted curve in either direction with a large enough effect, not every such curve was filed as active;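 note: kinase came from lysate of stimulated human HepG2 cells; signal reports phosphorylation of biotinylated GST-cJun 1-79 at Ser73 with 10 µM ATP; % is set by controls: 0 for no effect and ±100 for the full control effect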)
How it was run: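 qHTS format: compounds tested as titrations against IL-1beta/TNF-alpha-activated HepG2 lysate JNK3 with biotin-GST-cJun substrate and 10 uM ATP at room temperature. Loss of anti-phospho-cJun AlphaScreen signal indicates inhibition.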

[10] = target: Cytochrome P450 3A4 (Homo sapiens) (UniProt P08684); assay: qHTS Assay for Activators of Cytochrome P450 3A4 (AID 885); note: nearly all actives have a fitted effect of over 65% in size
How it was run: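 Quantitative HTS format: compounds preincubated with 20nM human CYP3A4 and Luciferin-PPXE substrate at KM, reaction started by NADPH regeneration, stopped after 60 min, luciferase luminescence read 20 min later.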

[11] = target: Cytochrome P450 2D6 (Homo sapiens) (UniProt P10635); assay: qHTS Assay for Inhibitors and Substrates of Cytochrome P450 2D6 (AID 891); note: potency is the fitted concentration of half-maximal effect; nearly all actives have a fitted effect of over 60% in size
How it was run: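 Human CYP2D6 (5 nM) with 30 uM Luciferin-ME EGE (at Km) in 100 mM KPO4, compound preincubated 10 min, then NADPH regeneration system for 60 min at room temperature. Luciferin read by luminescence; normalized to 1.43 uM quinidine.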

[12] = target: Dual specificity protein kinase CLK4 (Homo sapiens) (UniProt Q9HAZ1); assay: qHTS Assay for Inhibitors of CDC-like Kinase 4 (Kinase-Glo Assay) (AID 1770); note: nearly all actives have a fitted effect of over 65% in size; note: potency is the fitted concentration of half-maximal effect
How it was run: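 25 nM Clk4 with 100 uM RS repeat peptide and 1 uM ATP (final) in Tris pH7.5, 10 mM MgCl2, 4.5 h at room temperature. Remaining ATP measured by Kinase-Glo luciferase luminescence.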

[13] = target: Dual specificity protein kinase CLK4 (Homo sapiens) (UniProt Q9HAZ1); assay: qHTS Assay for Inhibitors of CDC-like Kinase 4 (ADP-Glo Assay) (AID 1771); note: nearly all actives have a fitted effect of over 70% in size; note: potency is the fitted concentration of half-maximal effect
How it was run: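 Clk4 (25 nM) was incubated 1 hr at room temperature with 100 uM RS repeat peptide and 1 uM ATP in buffer with 2 mM MgCl2, 0.5 mM EGTA, 2.5 mM DTT. ADP formed was quantified by ADP-Glo luminescence.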

[14] = target: Dual specificity protein kinase CLK4 (Homo sapiens) (UniProt Q9HAZ1); assay: qHTS Assay for Inhibitors of CDC-like Kinase 4 (ADP-FP Assay) (AID 1795); note: nearly all actives have a fitted effect of over 60% in size; note: potency is the fitted concentration of half-maximal effect
How it was run: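 Recombinant Clk4 (6.25 nM) phosphorylated 100 uM RS repeat peptide with 1 uM ATP in 25 mM Tris pH 7.5, 10 mM MgCl2, 0.5 mM EGTA, 2.5 mM DTT, 0.01% Triton X-100 for 1 h. ADP was detected by Transcreener ADP2 competitive fluorescence polarization after 30 min at room temperature.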

[15] = target: Ubiquitin carboxyl-terminal hydrolase 1 (Homo sapiens) (UniProt O94782); assay: Inhibitors of USP1/UAF1: Pilot qHTS (AID 504865); note: nearly all actives have a fitted effect of over 35% in size; note: potency is the fitted concentration of half-maximal effect
How it was run: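 USP1/UAF1 complex at 1 nM preincubated 15 min at room temperature with compound, then Ub-Rho substrate added at 150 nM final. Fluorescence (480/540 nm) read kinetically in 50 mM HEPES pH 7.8, 0.5 mM EDTA, 1 mM TCEP, 0.1 mg/ml BSA, 0.01% Tween-20.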

[16] = target: Glucocorticoid receptor (Homo sapiens) (UniProt P04150); assay: GR-EFC Redistribution (AID 451; calls by dose curve; note: potency is the fitted concentration of half-maximal effect); conditions: CHO-K1 GR-EFC translocation, beta-gal luminescence, 2 h
How it was run: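 CHO-K1 cells expressing nuclear EA and GR-ED fragments of b-gal; compounds titrated up to 46 uM final, 2 h at 37 C. GR nuclear translocation read as complemented b-gal luminescence after 1 h RT detection.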

[17] = target: 3',5'-cyclic-AMP phosphodiesterase 4B (Homo sapiens) (UniProt Q07343); assay: qHTS Assay for Inhibitors of PDE-IV (AID 607; active = well fitted activation curve with a large enough effect in the main read-out, with a control signal flat, not every such curve was filed as active; note: % of control where 0% means no effect)
How it was run: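 Live HEK293 cells with a modified cyclic nucleotide-gated (CNG) channel report intracellular cAMP via membrane-potential dye fluorescence (ex 535/em 590 nm). Endogenous PDE-IV was targeted. Compounds were tested at up to 22.9 uM final; RO 20-1724 100 uM served as control.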

[18] = target: Cytochrome P450 2C9 (Homo sapiens) (UniProt P11712); assay: qHTS Assay for Inhibitors and Substrates of Cytochrome P450 2C9 (AID 883); note: % is set by controls: 0 for no effect and ±100 for the full control effect; nearly all actives have a fitted effect of over 60% in size
How it was run: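 Human CYP2C9 (10nM) with Luciferin-H at 100uM (its KM) in 25mM KPO4; compound preincubated 10 min at 37C, then NADPH regeneration for 60 min at 37C. Luciferin read by luminescence after detection reagent; normalized to 57uM sulphaphenazole as full inhibition.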

[19] = target: Cytochrome P450 3A4 (Homo sapiens) (UniProt P08684); assay: qHTS Assay for Inhibitors and Substrates of Cytochrome P450 3A4 (AID 884); note: potency is the fitted concentration of half-maximal effect; nearly all actives have a fitted effect of over 50% in size
How it was run: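 20 nM human CYP3A4 with 25 uM Luciferin-PPXE (at KM) in 200 mM KPO4, preincubated 10 min with compound; NADPH regeneration started a 60 min RT reaction. Luciferin detected by luminescence, normalized to 57 uM ketoconazole as full inhibition.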

[20] = Stat Signaling Pathway (AID 446; active = well fitted curve in either direction with a large enough effect, not every such curve was filed as active;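 note: ME-180 cervical cancer cells given 40 pM IL-6 alongside compound; SIE-controlled beta-lactamase reporter measured as 460/530 nm FRET emission ratio; % is set by controls: 0 for no effect and ±100 for the full control effect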)
How it was run: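 IL-6/STAT signaling read in ME-180 cells via an SIE beta-lactamase reporter. Stimulus was 40 pM IL-6 (its AC50) for 5 hrs, so both activation and inhibition register.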

[21] = qHTS Assay for Identification of Small Molecule Agonists for Hypoxia Response Element Signaling Pathway (AID 914; active = well fitted activation curve with a large enough effect in the signal ratio, with a control signal flat, not every such curve was filed as active; the % refers to the signal ratio; note: % of control where 0% means no effect); conditions: ME-180 (cervical carcinoma) HRE-bla reporter, beta-lactamase ratio, CoCl2, 17 h; activation: hits give high values
How it was run: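 HRE-bla ME-180 assay for agonist-like enhancement of an EC50 CoCl2 stimulus: 17 h at 37 degrees Celsius, CCF4 for 2.5 h, ratiometric 460/530 nm signal converted to %Activity and fitted to AC50.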

Cytochrome P450 2D6 (Homo sapiens), sequence (P10635 whole entry, looked up): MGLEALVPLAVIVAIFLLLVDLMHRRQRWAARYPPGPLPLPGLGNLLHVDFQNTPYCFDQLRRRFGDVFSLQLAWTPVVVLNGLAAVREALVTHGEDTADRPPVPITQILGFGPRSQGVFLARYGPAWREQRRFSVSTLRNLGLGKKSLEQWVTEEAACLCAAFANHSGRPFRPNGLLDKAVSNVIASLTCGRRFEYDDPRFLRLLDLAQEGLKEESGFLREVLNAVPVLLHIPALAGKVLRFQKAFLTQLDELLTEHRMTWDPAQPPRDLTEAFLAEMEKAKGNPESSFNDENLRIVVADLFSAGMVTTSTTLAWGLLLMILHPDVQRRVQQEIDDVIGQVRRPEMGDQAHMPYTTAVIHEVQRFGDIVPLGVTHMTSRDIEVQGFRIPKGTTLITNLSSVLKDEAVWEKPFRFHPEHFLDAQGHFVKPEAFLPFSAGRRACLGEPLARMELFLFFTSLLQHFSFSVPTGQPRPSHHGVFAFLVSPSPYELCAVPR
Dual specificity protein kinase CLK4 (Homo sapiens), sequence (Q9HAZ1 whole entry, looked up): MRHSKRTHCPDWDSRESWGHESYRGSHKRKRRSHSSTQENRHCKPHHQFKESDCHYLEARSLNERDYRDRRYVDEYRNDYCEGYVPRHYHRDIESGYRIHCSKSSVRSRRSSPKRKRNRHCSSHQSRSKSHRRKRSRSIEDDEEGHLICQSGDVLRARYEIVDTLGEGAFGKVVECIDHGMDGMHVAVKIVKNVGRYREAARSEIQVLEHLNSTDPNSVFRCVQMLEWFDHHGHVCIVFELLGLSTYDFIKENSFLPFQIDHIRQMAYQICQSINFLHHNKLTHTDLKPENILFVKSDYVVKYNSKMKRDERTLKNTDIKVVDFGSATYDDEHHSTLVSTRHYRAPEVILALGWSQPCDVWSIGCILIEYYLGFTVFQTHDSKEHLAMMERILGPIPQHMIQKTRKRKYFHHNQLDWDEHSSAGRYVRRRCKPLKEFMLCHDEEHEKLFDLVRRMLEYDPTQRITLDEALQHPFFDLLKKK
Glucocorticoid receptor (Homo sapiens), sequence (P04150 whole entry, looked up, the tested form may be a part): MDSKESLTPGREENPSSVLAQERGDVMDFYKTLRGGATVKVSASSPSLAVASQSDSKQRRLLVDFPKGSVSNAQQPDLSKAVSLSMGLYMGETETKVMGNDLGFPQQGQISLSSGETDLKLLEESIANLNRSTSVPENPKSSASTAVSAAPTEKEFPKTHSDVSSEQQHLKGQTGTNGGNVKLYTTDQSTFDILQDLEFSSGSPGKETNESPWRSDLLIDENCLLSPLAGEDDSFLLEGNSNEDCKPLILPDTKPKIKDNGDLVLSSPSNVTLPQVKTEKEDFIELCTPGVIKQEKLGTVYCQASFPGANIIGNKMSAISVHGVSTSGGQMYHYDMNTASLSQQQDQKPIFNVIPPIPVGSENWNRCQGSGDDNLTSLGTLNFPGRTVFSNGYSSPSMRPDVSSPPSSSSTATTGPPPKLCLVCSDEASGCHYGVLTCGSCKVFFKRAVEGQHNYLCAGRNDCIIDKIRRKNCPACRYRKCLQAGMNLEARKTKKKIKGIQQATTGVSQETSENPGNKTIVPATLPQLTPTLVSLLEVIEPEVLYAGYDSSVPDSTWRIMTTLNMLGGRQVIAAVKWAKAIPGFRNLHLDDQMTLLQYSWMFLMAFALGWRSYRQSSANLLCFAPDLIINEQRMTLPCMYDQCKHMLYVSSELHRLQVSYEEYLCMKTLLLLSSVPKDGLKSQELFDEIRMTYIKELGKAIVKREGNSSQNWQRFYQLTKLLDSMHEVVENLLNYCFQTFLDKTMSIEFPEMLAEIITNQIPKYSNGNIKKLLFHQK
3',5'-cyclic-AMP phosphodiesterase 4B (Homo sapiens), sequence (Q07343 whole entry, looked up): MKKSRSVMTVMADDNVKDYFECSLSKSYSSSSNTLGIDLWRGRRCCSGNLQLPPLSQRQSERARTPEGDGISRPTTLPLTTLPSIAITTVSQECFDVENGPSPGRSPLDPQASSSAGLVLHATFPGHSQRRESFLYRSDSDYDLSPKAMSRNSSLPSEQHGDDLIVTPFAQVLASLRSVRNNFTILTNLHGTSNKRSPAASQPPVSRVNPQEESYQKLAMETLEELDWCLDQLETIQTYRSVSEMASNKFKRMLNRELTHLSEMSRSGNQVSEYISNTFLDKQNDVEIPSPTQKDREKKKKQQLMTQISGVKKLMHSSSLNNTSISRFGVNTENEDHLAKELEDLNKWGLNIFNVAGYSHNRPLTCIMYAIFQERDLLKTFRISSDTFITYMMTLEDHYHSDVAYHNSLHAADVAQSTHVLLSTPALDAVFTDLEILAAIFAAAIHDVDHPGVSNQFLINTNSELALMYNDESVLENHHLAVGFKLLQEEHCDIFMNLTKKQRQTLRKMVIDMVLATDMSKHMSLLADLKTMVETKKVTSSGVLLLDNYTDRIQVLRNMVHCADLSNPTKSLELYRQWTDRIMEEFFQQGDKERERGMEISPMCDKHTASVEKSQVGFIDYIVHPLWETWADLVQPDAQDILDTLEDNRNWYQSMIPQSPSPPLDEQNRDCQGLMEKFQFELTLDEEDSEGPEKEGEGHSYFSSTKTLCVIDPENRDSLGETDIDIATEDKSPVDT
Cytochrome P450 1A2 (Homo sapiens), sequence (P05177 whole entry, looked up): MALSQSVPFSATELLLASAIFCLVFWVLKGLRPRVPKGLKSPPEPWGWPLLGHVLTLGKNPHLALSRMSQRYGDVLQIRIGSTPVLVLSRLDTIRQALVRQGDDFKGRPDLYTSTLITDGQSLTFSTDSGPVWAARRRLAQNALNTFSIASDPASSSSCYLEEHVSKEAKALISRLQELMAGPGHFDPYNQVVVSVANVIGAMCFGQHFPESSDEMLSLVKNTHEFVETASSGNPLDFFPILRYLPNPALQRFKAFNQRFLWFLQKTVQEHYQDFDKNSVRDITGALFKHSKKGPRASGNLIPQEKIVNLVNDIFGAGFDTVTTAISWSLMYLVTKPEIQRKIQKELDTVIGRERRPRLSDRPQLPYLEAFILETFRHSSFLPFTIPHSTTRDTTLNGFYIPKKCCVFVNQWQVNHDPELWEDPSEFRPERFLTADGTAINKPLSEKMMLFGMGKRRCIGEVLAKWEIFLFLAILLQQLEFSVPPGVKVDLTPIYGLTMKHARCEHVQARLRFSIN
Lysosomal acid glucosylceramidase (Homo sapiens), sequence (P04062 whole entry, looked up): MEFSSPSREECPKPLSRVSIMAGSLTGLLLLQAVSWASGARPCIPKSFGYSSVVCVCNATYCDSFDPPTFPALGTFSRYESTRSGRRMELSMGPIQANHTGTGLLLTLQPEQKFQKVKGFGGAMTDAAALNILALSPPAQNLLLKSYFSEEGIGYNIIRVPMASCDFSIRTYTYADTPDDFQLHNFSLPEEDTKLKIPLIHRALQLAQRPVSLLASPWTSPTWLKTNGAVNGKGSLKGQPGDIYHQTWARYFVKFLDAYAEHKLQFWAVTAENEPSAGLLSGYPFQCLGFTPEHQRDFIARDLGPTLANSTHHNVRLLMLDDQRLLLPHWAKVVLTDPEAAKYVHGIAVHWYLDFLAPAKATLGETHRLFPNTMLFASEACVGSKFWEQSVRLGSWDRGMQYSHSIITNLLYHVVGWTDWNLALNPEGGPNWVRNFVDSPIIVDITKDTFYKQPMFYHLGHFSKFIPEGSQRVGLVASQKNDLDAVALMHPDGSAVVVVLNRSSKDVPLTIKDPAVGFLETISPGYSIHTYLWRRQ
Ubiquitin carboxyl-terminal hydrolase 1 (Homo sapiens), sequence (O94782 whole entry, looked up): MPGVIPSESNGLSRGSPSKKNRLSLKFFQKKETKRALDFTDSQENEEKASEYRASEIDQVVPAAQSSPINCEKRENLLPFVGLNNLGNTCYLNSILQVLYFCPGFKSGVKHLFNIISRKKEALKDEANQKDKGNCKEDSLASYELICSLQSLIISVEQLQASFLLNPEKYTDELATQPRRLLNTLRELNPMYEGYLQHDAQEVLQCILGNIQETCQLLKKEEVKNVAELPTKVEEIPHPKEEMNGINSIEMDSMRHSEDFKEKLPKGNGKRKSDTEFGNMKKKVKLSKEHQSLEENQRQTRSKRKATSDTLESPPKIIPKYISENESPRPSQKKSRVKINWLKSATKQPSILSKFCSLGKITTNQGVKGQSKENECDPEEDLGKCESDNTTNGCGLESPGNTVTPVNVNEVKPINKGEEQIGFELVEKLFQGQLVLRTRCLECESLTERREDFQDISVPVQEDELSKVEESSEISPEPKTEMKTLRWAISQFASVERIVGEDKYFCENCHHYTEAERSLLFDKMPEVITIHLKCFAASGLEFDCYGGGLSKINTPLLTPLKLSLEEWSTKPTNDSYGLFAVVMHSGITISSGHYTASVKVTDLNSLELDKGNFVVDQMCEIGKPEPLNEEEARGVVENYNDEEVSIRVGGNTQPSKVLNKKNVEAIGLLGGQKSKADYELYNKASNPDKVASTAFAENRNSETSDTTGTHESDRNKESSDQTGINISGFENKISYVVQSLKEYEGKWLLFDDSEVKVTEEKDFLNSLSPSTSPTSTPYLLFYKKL
Cytochrome P450 3A4 (Homo sapiens), sequence (P08684 whole entry, looked up): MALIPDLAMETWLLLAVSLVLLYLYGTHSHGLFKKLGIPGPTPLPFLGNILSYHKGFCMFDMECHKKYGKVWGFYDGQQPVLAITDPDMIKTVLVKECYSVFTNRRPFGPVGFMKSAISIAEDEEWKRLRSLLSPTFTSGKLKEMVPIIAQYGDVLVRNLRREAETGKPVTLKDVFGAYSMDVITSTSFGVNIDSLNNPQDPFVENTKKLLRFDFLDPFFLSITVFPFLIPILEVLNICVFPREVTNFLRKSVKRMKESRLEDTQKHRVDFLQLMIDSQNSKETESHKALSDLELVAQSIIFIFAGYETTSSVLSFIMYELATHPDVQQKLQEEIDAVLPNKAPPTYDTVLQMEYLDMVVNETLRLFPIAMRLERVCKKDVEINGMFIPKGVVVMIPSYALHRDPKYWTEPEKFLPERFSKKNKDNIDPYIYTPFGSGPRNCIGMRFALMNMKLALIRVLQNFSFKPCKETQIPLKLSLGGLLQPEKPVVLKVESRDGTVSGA

COc1ccc(-c2oc3cc(OC)c(OC)c(O)c3c(=O)c2OC)cc1O
active: Potency [1] 0.816 µM

CC(C)C[C@H](NC(=O)CNC(=O)c1cc(Cl)ccc1Cl)B1OC(=O)C(CC(=O)O)(CC(=O)O)O1
inactive: Potency [2] | Potency [3]
active: Potency [1] 1.63 µM

CCNc1ncc2nc(-c3ccccc3)c(=O)n(CCC#N)c2n1
active: Potency [6] 3.16 µM | Potency [11] 0.501 µM
inactive: Potency [4] > 11.4 µM | activity change, negative = inhibition [5] -3.6% | activity change, negative = inhibition [7] 27.9% | Potency [8] > 9.22 µM | Potency [9] | outcome [10] | Potency [12] | Potency [13] | Potency [14] | Potency [15]

COc1cccc(-c2nc(N(C)C)c3ccccc3n2)c1
inactive: Potency [4] > 11.4 µM | activity change, negative = inhibition [5] 15.5% | activity change, negative = inhibition [7] -14.5% | Potency [8] > 46 µM | Potency [16] > 46 µM | Potency [9] | Potency [17] | activity change, negative = inhibition [18] 45.3% [at 2.29 µM] | outcome [10]
active: Potency [6] 0.251 µM | Potency [19] 5.01 µM | Potency [12] 11.2 µM | Potency [13] 7.08 µM | Potency [14] 11.2 µM

N#Cc1cccc(-c2nc(NCCN3CCOCC3)c3ccccc3n2)c1
active: Potency [6] 1 µM | Potency [11] 7.94 µM | Potency [12] 11.2 µM | Potency [13] 6.31 µM | Potency [14] 7.94 µM
inactive: Potency [4] > 11.4 µM | activity change, negative = inhibition [5] -13% | outcome [20] | Potency [8] > 46 µM | Potency [16] > 46 µM | Potency [9] | Potency [17] | outcome [10] | activation [21] -16.9% | Potency [15]

COCCn1c(=O)c(CCc2ccccc2)nc2cncnc21
active: Potency [6] 10 µM | Potency [19] 7.94 µM
inactive: Potency [4] > 11.4 µM | activity change, negative = inhibition [5] -15.8% | outcome [20] | Potency [16] > 46 µM | Potency [9] | Potency [17] | outcome [10] | Potency [12] | Potency [13] | Potency [14] | Potency [15]

N#Cc1cccc(-c2ccc3ncnc(NCc4cccs4)c3c2)c1
active: Potency [6] 0.1 µM | Potency [19] 3.16 µM | Potency [12] 10 µM | Potency [13] 8.91 µM | Potency [15] 22.4 µM
inactive: Potency [4] > 11.4 µM | outcome [20] | Potency [8] > 46 µM | Potency [16] > 46 µM | Potency [9] | Potency [17] | outcome [10]

COc1cccc(-c2nc(NC3CC3)c3ccccc3n2)c1
active: Potency [4] 2.73 µM | Potency [19] 1.26 µM | Potency [11] 7.94 µM | Potency [12] 7.08 µM | Potency [14] 2.82 µM
inactive: activity change, negative = inhibition [5] -6.5% | activity change, negative = inhibition [7] 1.07% | outcome [20] | Potency [8] > 46 µM | Potency [16] > 46 µM | Potency [9] | outcome [10]
